Several values for one entry are separate records, joined by “and”; a condition that tells them apart may be missing. Identical values can stand only once. Hit rate of the full screen: of about 16,000 compounds, about 5,100 (32%) were called active. Another 25% or so got no clear call; they are omitted. The list shows a part of the results. Values without a mark were called inactive. Calls follow the shape of the dose curve; as a rule, active = well fitted curve in the direction sought with a large enough effect; inconclusive = small, poorly fitted or top-dose-only effect, or effect the other way; inactive = no such curve, though single readings can be large or run the other way.
The molecules below were run against Cytochrome P450 3A4 (Homo sapiens) (UniProt P08684) (assay: Cytochrome panel assay with activity outcomes). Conditions: recombinant CYP, pro-luciferin dealkylation, luminescence, p450-cyp3a4; series mostly up to 57.1 µM.
Chain of Cytochrome P450 3A4 (Homo sapiens) (P08684 whole entry, looked up): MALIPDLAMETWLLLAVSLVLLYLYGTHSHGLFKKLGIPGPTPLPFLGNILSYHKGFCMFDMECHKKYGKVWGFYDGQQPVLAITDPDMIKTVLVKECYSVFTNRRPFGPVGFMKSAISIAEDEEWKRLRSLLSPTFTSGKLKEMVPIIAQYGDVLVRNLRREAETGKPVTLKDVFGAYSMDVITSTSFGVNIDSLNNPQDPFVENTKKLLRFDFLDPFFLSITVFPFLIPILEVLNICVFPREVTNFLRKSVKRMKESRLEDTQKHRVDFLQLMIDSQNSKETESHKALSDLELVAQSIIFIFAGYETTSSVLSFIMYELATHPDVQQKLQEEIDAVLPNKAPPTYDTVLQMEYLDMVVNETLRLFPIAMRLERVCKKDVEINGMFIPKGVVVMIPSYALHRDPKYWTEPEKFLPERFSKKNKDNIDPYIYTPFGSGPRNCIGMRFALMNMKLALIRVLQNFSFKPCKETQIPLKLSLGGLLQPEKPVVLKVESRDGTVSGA
`CCOc1ccc2nc3cc(N=Nc4ccc(N)nc4N)ccc3c(N)c2c1` gave an activity, negative = inhibition of -19% [at 11.4 µM].
With `CCSC[C@@H](N)C(=O)O` the activity, negative = inhibition was -3.53% [at 11.4 µM].
In the case of `CCCCCCCCCCCCCCCCCC(=O)O[C@H](CC(=O)O)C[N+](C)(C)C`, the AC50 is reported as “inactive”.
In the case of `c1ccc2sc(SCSc3nc4ccccc4s3)nc2c1`, the AC50 is reported as 3.16 µM (active).
With `CCOC(=O)c1c(O)[nH]c(=O)c(CC)c1C` the activity, negative = inhibition was -7.96% [at 11.4 µM].
`C[C@@](N)(Cc1c[nH]c2ccccc12)C(=O)O` showed an activity, negative = inhibition of -19.3% [at 11.4 µM].
For `COC(=O)C/C=C\[C@@H](C)[C@@H](/C=N\O[C@@H](C)c1cn([C@H](CO)Cc2ccccc2)nn1)NS(=O)(=O)c1ccc(C)cc1`, the AC50 was 3.98 µM (active) and 2 µM (active).
`COc1ccc(-c2ccc(C(=S)N3CCN(C(C)=O)CC3)o2)cc1` was tested, and the AC50 was 25.1 µM (active).
In the case of `O=c1c(-c2cc(F)cc(F)c2)nc2cnc(N3CCNCC3)nc2n1C1CC1`, the AC50 is reported as 25.1 µM (active).
In the case of `Cc1cc(C)c(C#N)c(SCS(=O)c2ccc(C(C)(C)C)cc2)n1` (stereo not drawn), the AC50 is reported as 7.94 µM (active).
With `O=S(=O)(c1cccc2cnccc12)N1CCNCC1` the AC50 was 12.6 µM (active).
With `O=C(Nc1cccc(F)c1)/C(=C\c1ccco1)NC(=O)c1cccs1` the activity, negative = inhibition was -8.91% [at 2.29 µM].
With `COc1ccc(-c2nc(N)c3ncn([C@H]4O[C@@H](CO)[C@@H](O)[C@@H]4O)c3n2)cc1` the activity, negative = inhibition was -0.494% [at 11.4 µM].
In the case of `Clc1ccc(-c2nc3ncccn3c2Nc2ccc3c(c2)OCCO3)cc1`, the AC50 is reported as 4.47 µM (active).
In the case of `C[C@H](Oc1ccccc1)C(=O)N[C@@H]1C(=O)N2[C@@H]1SC(C)(C)[C@@H]2C(=O)O`, the activity, negative = inhibition is reported as 2.08% [at 25.6 µM].
For `CN1CCN(c2ncc3nc(-c4ccccc4)c(=O)n(CCc4ccccc4)c3n2)CC1`, the AC50 was “inactive”.
For `NCCNC(=O)c1ccc(Cl)cc1`, the AC50 was “inactive”.
In the case of `O=C(NC1CCCCC1)C(c1cccs1)N(Cc1cccs1)C(=O)c1ccco1` (stereo not drawn), the AC50 is reported as 3.16 µM (active).
With `O=c1c(-c2ccccc2)nc2cnc(N3CCNCC3)nc2n1Cc1ccc(F)cc1` the AC50 was 3.16 µM (active).
With `Cc1ccc(C(C(=O)NC2CCCCC2)N2CCN(C(=O)c3ccco3)CC2)cc1` (stereo not drawn) the activity, negative = inhibition was -19.6% [at 2.29 µM].
With `O=C(CCN1C(=O)c2ccccc2C1=O)NC(=S)Nc1cccc(Cl)c1` the AC50 was 15.8 µM (active).
With `CCc1ccc(N2C(=O)c3ccc4c5c(ccc(c35)C2=O)CC4)cc1` the AC50 was “inactive”.
For `COc1ccc(N2CCN(Cc3nc4c(c(=O)n(C)c(=O)n4C)n3CC(C)=O)CC2)cc1`, the AC50 was “inactive”.
`O=C(CSc1nnc(CNc2ccc(F)cc2)o1)N1c2ccccc2Sc2ccccc21` was tested, and the AC50 was 7.08 µM (active).
With `O=C(c1cc(C(F)(F)F)cc(C(F)(F)F)c1)N1CCC2(CCCN(Cc3nccs3)C2)CC1` the AC50 was 20 µM (active).
For `CC(C)N(C(=O)CSc1nc2ccccc2n1-c1ccccc1)C(C)C`, the AC50 was 7.94 µM (active).
`Clc1cnccn1` gave an activity, negative = inhibition of 1.91% [at 25.6 µM].
For `Cc1cc(NC(=O)CSc2nc3ccccc3c(=O)n2CCCC(=O)NCc2ccco2)n[nH]1`, the AC50 was 3.55 µM (active).
For `Cc1cc(C)cc(C(=O)N(NC(=O)Nc2ccc(Cl)cc2)C(C)(C)C)c1`, the AC50 was 15.8 µM (active).
In the case of `COc1ccc(CCNC(=O)Cn2cnc3c2c(=O)n(C)c(=O)n3C)cc1OC`, the AC50 is reported as 15.8 µM (active).
For `CN(Cc1ccco1)c1ccnc(-c2ccccc2C(F)(F)F)n1`, the AC50 was “inactive”.
In the case of `O=C(CCN1CCN(c2ccccc2F)CC1)Nc1ccccc1F`, the AC50 is reported as “inactive”.
With `Cc1cc(NC(=O)CCN2C(=O)C3C4CCC(C4)C3C2=O)c(C)cc1Br` (stereo not drawn) the AC50 was 7.94 µM (active).
For `COc1ccc(C(=O)N2CCC3(CC2)CN(C(=O)Nc2ccccc2)C3)cc1`, the AC50 was “inactive”.
`O=C(Nc1cccnc1)c1ccc(COc2cc(Cl)ccc2Cl)o1` was tested, and the AC50 was 4.47 µM (active).
`Cc1ccc(Nc2nc(-c3c(C)nc4ncccn34)cs2)cc1` was tested, and the AC50 was 25.1 µM (active).
For `COCC(=O)N1CCC[C@@]2(CCN(Cc3ccccc3OC)C2)C1`, the AC50 was “inactive”.
For `Cc1ccc(C(C(=O)NCc2ccco2)N(C(=O)CNC(=O)c2cccs2)c2ccc(C)cc2C)cc1` (stereo not drawn), the AC50 was 1 µM (active).
For `Cn1cccc1C(=O)C(=O)Nc1cccc(Cl)c1Cl`, the AC50 was “inactive”.
In the case of `COc1cccc(N(CC(=O)Nc2cccc(C(C)=O)c2)S(C)(=O)=O)c1`, the AC50 is reported as 11.2 µM (active).
With `NC(N)=N/N=C\c1ccc(O)c(C(=O)O)c1` the activity, negative = inhibition was -5.15% [at 11.4 µM].
In the case of `O=C(COc1ccc(Cl)cc1)N(Cc1ccccc1)c1ccccn1`, the AC50 is reported as 22.4 µM (active).
With `Cc1ccc(NC(=O)CN2C(=O)N/C(=C/c3ccc(C)o3)C2=O)cc1` the activity, negative = inhibition was 7.39% [at 2.29 µM].
`OCCNc1nc(SCc2ccccc2)nc2sc3c(c12)CCC3` gave an activity, negative = inhibition of -25% [at 11.4 µM].
With `COc1ccc(CCNC(=O)c2ccccc2NC(=O)c2ccco2)cc1OC` the AC50 was 7.08 µM (active).
For `Cc1nc2cnc(N3CCNCC3)nc2n(Cc2ccc(F)cc2)c1=O`, the AC50 was 15.8 µM (active).
For `CC1CCC2(CC1)N=C(N)Nc1nc3ccccc3n12` (stereo not drawn), the AC50 was “inactive”.
Work on `CCCOc1ccc(/C=C/C(=O)Nc2ccc([N+](=O)[O-])cc2C)cc1` yielded an activity, negative = inhibition of 2.56% [at 11.4 µM].
`CSc1nsc(SC)c1C(=O)Nc1ccc(C)cc1` was tested, and the AC50 was 7.94 µM (active).
For `O=C(COc1ccccc1C(=O)N/N=C\c1ccc(O)c(O)c1)N/N=C/c1ccc(O)c(O)c1`, the activity, negative = inhibition was 12.4% [at 2.29 µM].
`Cn1c(=O)c(-c2ccc(Cl)cc2)nc2cnc(OCc3ccccc3)nc21` was tested, and the AC50 was “inactive”.
With `C[C@H](O/N=C1/[C@H]2O[C@@H]2[C@@H](O)[C@H]2[C@H]1CCn1c(=O)n(-c3ccccc3)c(=O)n12)c1cn([C@H]2COC[C@H]2O)nn1` the activity, negative = inhibition was -7.71% [at 11.4 µM].
With `COCCNC(=O)c1ccc2c(c1)nc(C)n2-c1cc(OC)c(OC)c(OC)c1` the AC50 was “inactive”.
% is scaled to controls: 0 for no effect and ±100 for the full control effect.
